Only some compounds are listed: those with a hit (about 18% of all), similar ones and a draw of the others.
TDP1 block: inhibitors of human tyrosyl-DNA phosphodiesterase TDP1 | recombinant TDP1, AlphaScreen DNA substrate cleavage | Potency, µM (top dose mostly 130 µM), without a hit: at the top dose activity change, negative = inhibition, most hits filed as inhibitors | 350,000 tested, 0.28% active | AID 485290; also: nearly all actives have a fitted effect of over 40% in size
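Here, a 5' biotin and 3' phosphotyrosine-FITC DNA oligonucleotide reports Tdp1 activity: intact substrate bridges AlphaScreen beads, while cleavage leaves a 3' phosphate and drops signal. All incubations at room temperature.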
PLK1 PBD block: PLK1 (human) polo-box domain binding inhibition; P53350; Plk1 PBD binding of FITC phosphopeptide, fluorescence polarization; Potency, µM, for the others: max response, negative = inhibition, actives largely listed as inhibitors; 360,000 tested, 2.8% active; AID 720504; also: series mostly up to about 57 µM; nearly all actives have a fitted effect of over 65% in size
Target sequence (P53350 whole entry, looked up, the tested form may be a part): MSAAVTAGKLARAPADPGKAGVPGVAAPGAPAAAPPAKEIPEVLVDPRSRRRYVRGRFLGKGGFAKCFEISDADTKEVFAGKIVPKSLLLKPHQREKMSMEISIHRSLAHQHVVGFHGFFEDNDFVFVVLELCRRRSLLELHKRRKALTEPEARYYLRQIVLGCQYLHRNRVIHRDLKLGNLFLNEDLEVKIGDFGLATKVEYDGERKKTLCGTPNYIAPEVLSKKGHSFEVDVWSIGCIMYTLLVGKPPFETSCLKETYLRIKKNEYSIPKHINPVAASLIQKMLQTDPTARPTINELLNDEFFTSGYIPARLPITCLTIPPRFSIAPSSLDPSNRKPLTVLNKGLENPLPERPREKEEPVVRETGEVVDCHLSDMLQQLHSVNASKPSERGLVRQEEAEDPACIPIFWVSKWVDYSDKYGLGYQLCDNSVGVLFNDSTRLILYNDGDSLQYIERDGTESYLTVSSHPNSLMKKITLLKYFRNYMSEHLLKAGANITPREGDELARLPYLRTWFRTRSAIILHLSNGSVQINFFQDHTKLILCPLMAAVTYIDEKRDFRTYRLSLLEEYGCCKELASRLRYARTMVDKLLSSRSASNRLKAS
TDP1 cell CPT: DT40-hTDP1 cell growth loss with CPT; 420,000 tested, 12% active; Potency, µM (series often up to 46.2 µM), for the others: at the highest dose activity change, negative = growth inhibition, most hits filed as inhibitors; AID 686979; chicken DT40 Tdp1-/-;hTDP1 cells + 20 nM CPT, ATP luminescence, 48 h; also: nearly all actives have a fitted effect of over 55% in size
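Chicken DT40 Tdp1-/- cells stably complemented with human TDP1 were seeded at 400 cells/well in medium containing 20 nM camptothecin, exposed to pin-transferred compounds, and grown at 37 °C for at least 48 hr. Viability was read as ATP luminescence.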
GCN5L2 inh: inhibitors of human GCN5L2 histone acetyltransferase | GCN5L2 HAT assay, ThioGlo1 CoA-SH fluorescence | 390,000 tested, 0.21% active | Q92830 | Potency, µM (doses to about 58.9 µM), without a hit: top-dose activity change, negative = inhibition, hits mostly inhibitors
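Preincubate 20nM GCN5L2 with compound 15 min, RT → add 50uM ThioGlo1 + 75uM H3(1-25) + 70uM acetyl-CoA → read fluorescence 0 and 20 min. Primary qHTS; fluorescent artifacts likely.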
DT40 TDP1 no CPT: qHTS for Inhibitors of human tyrosyl-DNA phosphodiesterase 1 (TDP1): qHTS in cells in absence of CPT | DT40 Tdp1-/- hTDP1 cells, no CPT, ATP luminescence, 48 h | Potency, µM (titrated, usually from 46.2 µM), inactives show at the highest dose activity change, negative = growth inhibition, usual class: inhibitors | 420,000 tested, 15% active; also: nearly all actives have a fitted effect of over 55% in size
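Readout: luminescence from CellTiter-Glo after 30 min in the dark at RT. Cells: DT40 Tdp1-/- with stable hTDP1, 400/well. Exposure: compounds alone, ≥48 hr, 37 °C.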
VDR inhibitor: inhibitors of human vitamin D receptor. P11473. VDR-SRC2-3 peptide fluorescence polarization, 2 h. Potency, µM, for the others: max response, negative = inhibition, hits mostly inhibitors. 400,000 tested, 0.93% active
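Fluorescence polarization assay of small-molecule disruption of VDR binding to coregulator peptide SRC2-3. Compounds and controls pin-transferred, then read after 2 h incubation at ambient room temperature.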
* hit, by the source's call; [ ] = remark or other dose. Calls follow the shape of the dose curve; as a rule, active = well fitted curve in the direction sought with a large enough effect; inconclusive = small, poorly fitted or top-dose-only effect, or another doubt; inactive = no such curve, though single readings can be large; an effect the other way counts as inactive or inconclusive. % is scaled to controls: 0 for no effect and ±100 for the full control effect; potency is read from the fitted curve at half-maximal effect.

How did C[C@H]1CN([C@@H](C)CO)C(=O)CCCn2cc(nn2)CO[C@@H]1CN(C)C(=O)Nc1ccc2c(c1)OCCO2 do in these assays?
PLK1 PBD block: -27%; TDP1 cell CPT: 6%; DT40 TDP1 no CPT: -5%

Results for CCc1ccccc1Nc1nn2c(=O)c3ccc(C(=O)NC(C)c4ccccc4)cc3nc2s1 (stereo not drawn) ?
TDP1 block: 6%; TDP1 cell CPT: 15µM*; GCN5L2 inh: -5%; DT40 TDP1 no CPT: 15µM*; VDR inhibitor: 12%

What do the screens show for `NCC1O[C@@H](OC2C(N)C[C@H](N)[C@@H](O[C@H]3OC(CO)C(O)C(N)C3O)C2O)C(O)C(O)C1O` (stereo partly drawn)?
TDP1 block: -8%[56.1 µM]; TDP1 cell CPT: 18%; GCN5L2 inh: 0%; DT40 TDP1 no CPT: -3%; VDR inhibitor: -4%

How did CSc1ccccc1C(=O)NCC(c1ccco1)N1CCCCC1 (stereo not drawn) do in these assays?
TDP1 block: 5%; PLK1 PBD block: -18%; TDP1 cell CPT: -3%; GCN5L2 inh: -5%; DT40 TDP1 no CPT: -19%; VDR inhibitor: 7%

How did CN(Cc1ccc2c(c1)OCO2)C(=O)c1cc(-c2ccccc2)c(N2CCOCC2)s1 do in these assays?
TDP1 block: 4%; PLK1 PBD block: -9%; TDP1 cell CPT: inconclusive; GCN5L2 inh: -15%; DT40 TDP1 no CPT: inconclusive; VDR inhibitor: -10%

What do the screens show for `Cc1cc(NC(=O)CN2C(=O)CSc3ccc(S(=O)(=O)N(C)C)cc32)ccc1Br`?
TDP1 block: -3%; TDP1 cell CPT: inconclusive; GCN5L2 inh: inconclusive; DT40 TDP1 no CPT: 21µM*; VDR inhibitor: 10%

Results for CC(C)(C)c1cc[n+](C2=C([O-])c3ccccc3C(=O)/C2=N\S(=O)(=O)c2ccccc2)cc1 ?
TDP1 block: 4%; PLK1 PBD block: -1%; TDP1 cell CPT: inconclusive; GCN5L2 inh: -28%; DT40 TDP1 no CPT: 23µM*; VDR inhibitor: -17%

What do the screens show for `Cn1c(=O)c2c([nH]c(=S)n2CCCc2ccccc2)n(C)c1=O`?
PLK1 PBD block: -30%; TDP1 cell CPT: -9%; GCN5L2 inh: 11µM*; DT40 TDP1 no CPT: inconclusive; VDR inhibitor: 79µM*

How did COc1ccc(C2=NC(C)(C)N(CC(=O)Nc3cccc(C)c3)C2=O)cc1 do in these assays?
TDP1 block: 5%; TDP1 cell CPT: 4.6µM*; GCN5L2 inh: -8%; DT40 TDP1 no CPT: 3.7µM*; VDR inhibitor: 10%

How did COc1ccc(S(=O)(=O)Nc2ccc(N3CCOCC3)cc2)cc1 do in these assays?
PLK1 PBD block: -15%; TDP1 cell CPT: -14%; GCN5L2 inh: -1%; DT40 TDP1 no CPT: -1%; VDR inhibitor: 30%

Results for CC(C)CN(CC(C)C)S(=O)(=O)N1CCC(C(=O)NCCc2ccc(Cl)cc2)CC1 ?
TDP1 block: 2%; PLK1 PBD block: 6%; TDP1 cell CPT: inconclusive; GCN5L2 inh: -3%; DT40 TDP1 no CPT: inconclusive; VDR inhibitor: -15%

How did O=C(CSc1n[nH]c(-c2ccco2)n1)Nc1ccc(Br)cc1 do in these assays?
TDP1 block: 7%[56.1 µM]; PLK1 PBD block: 27µM*; TDP1 cell CPT: inconclusive; GCN5L2 inh: -28%; DT40 TDP1 no CPT: inconclusive; VDR inhibitor: -15%

How did CC1(C)COC(/C=C/c2cccc([N+](=O)[O-])c2)=N1 do in these assays?
TDP1 block: -1%; PLK1 PBD block: -4%; TDP1 cell CPT: inconclusive; GCN5L2 inh: 16%; DT40 TDP1 no CPT: 12µM*; VDR inhibitor: -24%

What do the screens show for `COc1cc(NC(=O)C2CCCN(S(=O)(=O)c3cccc4nsnc34)C2)cc(OC)c1` (stereo not drawn)?
TDP1 block: 4%; PLK1 PBD block: inconclusive; TDP1 cell CPT: inconclusive; GCN5L2 inh: -15%; DT40 TDP1 no CPT: 21µM*; VDR inhibitor: -8%

Results for OCCNCc1cc(Br)ccc1OCc1ccccc1Cl ?
TDP1 block: 1%; PLK1 PBD block: -7%; TDP1 cell CPT: 21µM*; GCN5L2 inh: 28%; DT40 TDP1 no CPT: 21µM*; VDR inhibitor: -7%

How did Fc1ccc(-c2nc3nc4ccccc4nc3n2Cc2ccco2)cc1 do in these assays?
TDP1 block: 2%; PLK1 PBD block: -6%; TDP1 cell CPT: inconclusive; GCN5L2 inh: -7%; DT40 TDP1 no CPT: inconclusive; VDR inhibitor: -6%

How did CC(/C=N/NC(=O)Cc1cccs1)=C\c1ccco1 do in these assays?
TDP1 block: 3%; PLK1 PBD block: -10%; TDP1 cell CPT: inconclusive; GCN5L2 inh: -10%; DT40 TDP1 no CPT: inconclusive; VDR inhibitor: 1%

What do the screens show for `Cc1ccc2nc(-c3ccncc3)c(Nc3ccccc3C)n2c1`?
TDP1 block: -2%; TDP1 cell CPT: inconclusive; GCN5L2 inh: -3%; DT40 TDP1 no CPT: inconclusive; VDR inhibitor: -9%

Results for Cc1noc(C)c1S(=O)(=O)Nc1ccc2c(c1)C(=O)N([C@H](C)CO)C[C@H](C)[C@@H](CN(C)C(=O)CCCN(C)C)OCCCC[C@@H](C)O2 ?
PLK1 PBD block: -10%; TDP1 cell CPT: -1%; DT40 TDP1 no CPT: -2%

Results for CCOc1cc(/C=C2\C(=O)N(c3ccc(C(N)=O)cc3)N=C2C)ccc1OC(=O)c1cccs1 ?
TDP1 block: 4%; PLK1 PBD block: inconclusive; TDP1 cell CPT: 15µM*; GCN5L2 inh: 0%; DT40 TDP1 no CPT: 23µM*; VDR inhibitor: 50µM*

What do the screens show for `CCSc1nc(O)cc(=O)[nH]1`?
TDP1 block: -4%; PLK1 PBD block: 0%; TDP1 cell CPT: 4%; GCN5L2 inh: -19%; DT40 TDP1 no CPT: 5%; VDR inhibitor: -6%

What do the screens show for `O=C1CCC(=O)N1c1ccc(NCCc2cccc(F)c2)c([N+](=O)[O-])c1`?
TDP1 block: 3%; PLK1 PBD block: 3%; TDP1 cell CPT: 1%; GCN5L2 inh: -4%; DT40 TDP1 no CPT: 1%; VDR inhibitor: 0%

How did COc1ccc(OCC(O)Cn2c(N3CCCCC3)nc3c2c(=O)n(C)c(=O)n3C)cc1 (stereo not drawn) do in these assays?
TDP1 block: 3%; PLK1 PBD block: 11%; TDP1 cell CPT: inconclusive; GCN5L2 inh: -17%; DT40 TDP1 no CPT: 16µM*; VDR inhibitor: 8%

What do the screens show for `COc1ccc(-c2nn(C)c(=O)c3ccccc23)cc1CNC(=O)NC1CCCCC1`?
TDP1 block: 3%; GCN5L2 inh: -9%

How did CCOc1ccc(OCC)c(NC(=O)CCc2c(C)nc3c(c2C)c(=O)n(C)c(=O)n3C)c1 do in these assays?
TDP1 block: 1%; TDP1 cell CPT: inconclusive; GCN5L2 inh: 3%; DT40 TDP1 no CPT: inconclusive; VDR inhibitor: 2%

What do the screens show for `COc1cccc(-c2cc(C(=O)Nc3c(C)nn(Cc4ccccc4Cl)c3C)no2)c1`?
TDP1 block: 3%; TDP1 cell CPT: 9.2µM*; GCN5L2 inh: -4%; DT40 TDP1 no CPT: 13µM*; VDR inhibitor: -9%

How did Cc1nn(CC(=O)NCCCN2CCC(Cc3ccccc3)CC2)c(=O)c2cc(-c3ccccc3)nn12 do in these assays?
TDP1 block: 4%; PLK1 PBD block: 5%; TDP1 cell CPT: 18µM*; GCN5L2 inh: -4%; DT40 TDP1 no CPT: 18µM*; VDR inhibitor: -20%

Source: PubChem
